SENP8 block-1 – human SENP8 protease inhibitors, primary screen, biochemical, fluorescence, Nedd8 protein substrate, uHTS; recombinant SENP8; actives 0.64% (n = 360,000); inhibition, % at 20 µM; Sentrin-specific protease 8 (Homo sapiens), Q96LD8; AID 602440, 2012; in the data active means inhibition mostly above about 40%, no sharp cut-off; inactive means mostly below about 27%
SENP8 block-2 – SENP8 protease inhibitors, primary screen, biochemical, luminescence; actives 1.2% (n = 330,000); purified SENP8, Z-RLRGG-aminoluciferin cleavage; inhibition, % at 10 µM; in the data active means inhibition above about 50%
PPC-1+TRAIL kill – compounds killing PPC-1 cancer cells with TRAIL present, primary screen, TRAIL potentiator project, ATPLite luminescence, uHTS. PPC-1 cells + TRAIL, ATPLite viability luminescence. cell killing (% activity), % at 4 µM or 5 µM. actives 0.41% (n = 220,000). AID 1443, 2008;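 active means cell killing above 50% in the first pass at 4 µM, then a duplicate retest at 5 µM averaging 50% or more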
TRAIL sens C8 – viability loss with TRAIL in NB7+C8 cells, primary screen, TRAIL sensitizer project, cell-based, ATPlite luminescence; inhibition (viability loss, TRAIL sensitization), % at 10 µM; actives 1% (n = 360,000);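 active means compounds causing at least 50% loss of cell viability in the single-dose screen, relative to plate controls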
SENP7 inh – SENP7 protease inhibitors, primary screen, biochemical, luminescence, uHTS; Sentrin-specific protease 7 (Homo sapiens), Q9BQF6; AID 434973, 2010; recombinant SENP7, Z-RLRGG-aminoluciferin luminescence, 40 min; actives 1.5% (n = 330,000); inhibition, % at 5 µM;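 active means inhibition above about 50% at the single test dose, limit read from the data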
SENP6 block – SENP6 protease inhibitors, primary screen, biochemical, luminescence, uHTS. Sentrin-specific protease 6 (Homo sapiens), Q9GZR1. Recombinant SENP6 catalytic domain, aminoluciferin luminescence. inhibition, % at 10 µM. actives 1.8% (n = 330,000). AID 2599, 2010;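 active means inhibition above about 50% at the single tested dose, limit read from the data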
Target sequence (Q9GZR1 628-1112 limits assumed): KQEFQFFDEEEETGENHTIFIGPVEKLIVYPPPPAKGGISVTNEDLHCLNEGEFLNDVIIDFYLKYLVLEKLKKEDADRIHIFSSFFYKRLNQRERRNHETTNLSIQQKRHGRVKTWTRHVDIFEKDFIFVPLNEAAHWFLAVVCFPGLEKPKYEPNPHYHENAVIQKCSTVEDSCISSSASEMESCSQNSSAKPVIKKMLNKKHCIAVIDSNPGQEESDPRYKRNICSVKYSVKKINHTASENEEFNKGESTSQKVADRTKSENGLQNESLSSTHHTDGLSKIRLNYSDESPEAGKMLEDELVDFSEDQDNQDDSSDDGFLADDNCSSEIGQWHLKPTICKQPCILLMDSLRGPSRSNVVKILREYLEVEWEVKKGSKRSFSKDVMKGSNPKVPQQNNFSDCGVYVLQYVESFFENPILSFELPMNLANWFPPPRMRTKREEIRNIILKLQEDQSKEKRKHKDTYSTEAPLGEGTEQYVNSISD
Numbers stand for hits; . = inactive; / = no result given. Rows were chosen to be rich in hits. Some 3% of all compounds tested hit in one or more screens of this group.

SMILES | SENP8 block-1 | SENP8 block-2 | PPC-1+TRAIL kill | TRAIL sens C8 | SENP7 inh | SENP6 block
COC(=O)C1=C(c2c(C)noc2C)C[C@@H]2CC[C@H]1N2C(=O)NCc1ccc(F)cc1 | . | . | / | . | . | .
COc1ccc(CN2C(=O)NC(=O)/C(=C/c3ccc([N+](=O)[O-])s3)C2=O)cc1 | 43 | . | . | . | . | .
COc1ccc(-[n+]2c(-c3ccccc3)cc(-c3ccccc3)cc2-c2ccccc2)cc1 | / | . | / | / | . | .
O=C(NC1CCCCC1)N1C[C@H]2C[C@@H](C1)c1cccc(=O)n1C2 | . | . | / | . | . | .
CCCNC(=O)N1[C@H]2CC[C@@H]1C(C(=O)OC)=C(c1ccc3ccccc3c1)C2 | . | . | / | . | . | .
CC(=O)OC1C(=O)OCC23CCC4(C)OC4C2OC2CC(OC(=O)C=CC=CC(=O)OCCC1C)C3(C)C21CO1 (centres undefined) | . | / | / | 64.3 | / | /
COc1ccc(-c2cc(=O)oc3c(C)c(OC(C)C(=O)N4C[C@H]5C[C@@H](C4)c4cccc(=O)n4C5)ccc23)cc1 (some centres undefined) | . | . | / | . | . | .
Nc1c(C(=O)OC2CCCCC2)c2nc3ccccc3nc2n1CC1CCCO1 (centres undefined) | . | . | . | . | . | .
O=[N+]([O-])c1ccc(NC2CCCC2)c2ccncc12 | 47 | . | / | . | . | .
CCOC(=O)[C@]12Cc3cc(OC)ccc3[C@H]1N(C1CCCCC1)C(=O)c1cc(OC)ccc12 | . | / | / | 76 | / | /
CC(=O)OC1(C)CC(C)C(=O)C(C(O)CC2CC(=O)NC(=O)C2)C1 (centres undefined) | . | / | / | 74 | / | /
CCOc1cc2c(cc1OCC)-n1cccc1C(c1cccc(F)c1)NC2 (centres undefined) | . | . | / | . | . | .
Oc1ccc(-[n+]2c(-c3ccccc3)cc(-c3ccccc3)cc2-c2ccccc2)cc1 | . | . | / | 64.8 | . | .
COc1cc2[nH]c(=O)n(-c3ccccc3)c(=O)c2cc1OC | . | . | . | . | . | .
CCN1CCN(Cc2cccnc2)CC1 | . | . | / | . | . | .
CCOc1ccc(-n2c(-c3cccs3)nc3ccccc3c2=O)cc1 | . | . | . | . | . | .
CCOc1ccc(-c2cc(C(=O)N3CCC4(CC3)OCCO4)c3ccccc3n2)cc1 | . | / | / | 71 | / | /
CC1CN2c3ccc([N+](=O)[O-])cc3CC3(C(=O)N(C)C(=O)N(C)C3=O)C2C(C)O1 (centres undefined) | . | . | . | . | . | .
CCOC(=O)[C@]12Cc3cc(C)ccc3[C@H]1N(CCC(=O)OC)C(=O)c1cc(OC)ccc12 | . | / | / | . | / | /
CC1=C2[C@H]3OC(=O)[C@@H](C)[C@@H]3CC[C@@]2(C)C=CC1=O | . | . | / | . | . | .
Cc1ccccc1CN1Cc2cnnn2-c2ccccc2C1C#N (centres undefined) | . | / | / | 49 | / | /
Nc1cccc(SC2CC(=O)N(c3ccc(Cl)cc3C(=O)c3ccccc3)C2=O)c1 (centres undefined) | . | / | / | . | / | /
NCCc1cc(O)c(O)cc1O | 36 | / | / | . | / | /
CC1OC(OC2CC(O)C3(CO)C4C(O)CC5(C)C(C6=CC(=O)OC6)CCC5(O)C4CCC3(O)C2)C(O)C(O)C1O (centres undefined) | . | / | / | 70 | / | /
Nc1ncnc2c1ccn2[C@@H]1O[C@H](CO)[C@@H](O)[C@H]1O | . | . | / | 88 | . | .
SMILES | SENP8 block-1 | SENP8 block-2 | PPC-1+TRAIL kill | TRAIL sens C8 | SENP7 inh | SENP6 block
C=C(C)CSc1nnc([C@@H](N)Cc2c[nH]c3ccccc23)o1 | . | . | . | . | . | .
CCCCCN1C(=O)c2ccccc2[C@@]2(C(=O)OCC)Cc3cc(OC)ccc3[C@@H]12 | . | / | / | 59 | / | /
COc1ccc2c3c1OC1C(O)C=CC4C(C2)[N+](C)(C)CCC341 (centres undefined) | . | . | / | . | . | .
CC(O)C1C=CC=CC(=O)OC2CC3OC4C5OC5(C)CCC4(COC(=O)C4OC4(C)C(O)CO1)C2(C)C31CO1 (centres undefined) | . | / | / | 60.8 | / | /
C[C@@H]1O[C@@H](O[C@@H]2C=C3CCC4C(CC[C@]5(C)[C@@H](c6ccc(=O)oc6)CC[C@]45O)[C@@]3(C)CC2)[C@H](O)[C@H](O)[C@H]1O (some centres undefined) | . | . | / | 74.8 | . | .
CC12CC[C@H]3[C@@H](CCC4(O)C[C@H](O)CCC34/C=N/NC(=O)c3ccc(O)cc3)C1(O)CCC2C1=CC(=O)OC1 (some centres undefined) | . | . | . | . | . | .
CC(=O)c1ccc2c(c1)C1C(Cl)C(Sc3ccccc3[N+](=O)[O-])CC1C(C(=O)O)N2 (centres undefined) | 78 | / | . | . | / | /
O=P(O)(O)CN1CCNCCN(CP(=O)(O)O)CCNCC1 | . | / | / | . | / | /
COc1ccccc1N1C(=O)NC(=O)/C(=C/c2ccc([N+](=O)[O-])s2)C1=O | / | . | . | / | . | .
CN=C(SCC(=O)c1cccc(Cl)c1)c1c(O)n(C)c(=O)n(C)c1=O | . | . | . | . | . | .
CC(C)CCn1c(=O)c(C(=O)Nc2ccccc2S(N)(=O)=O)c(O)c2ccccc21 | . | . | . | 52 | . | .
CC(=O)OC(C)(C)/C=C/C(=O)C(C)(O)C1[C@H](O)C[C@@]2(C)C3CC=C4C(CC[C@@H](O)C4(C)C)[C@]3(CO)C(=O)C[C@]12C (some centres undefined) | . | . | / | 53.1 | . | .
O=C1NC(=O)C(=Cc2ccc(N3CCN(C(=O)c4ccccc4)CC3)c([N+](=O)[O-])c2)C(=O)N1 | 41.0 | . | . | . | . | .
O=C1NC(=O)N(Cc2ccc(F)cc2)C(=O)/C1=C\c1ccc([N+](=O)[O-])s1 | 50 | . | . | . | . | .
Cc1cccc(CCNCc2cc3ccc(C)cc3[nH]c2=O)c1 | . | . | / | . | . | .
COc1ccc(-c2cc(C(=O)N3CCC4(CC3)OCCO4)c3ccccc3n2)cc1 | . | . | / | . | . | .
CC(C)[C@H]1C(=O)O[C@H](C(C)C)C(=O)N(C)[C@@H](C(C)C)C(=O)O[C@H](C(C)C)C(=O)N(C)[C@@H](C(C)C)C(=O)O[C@H](C(C)C)C(=O)N1C | . | . | . | 53 | . | .
CCOC(=O)[C@]12Cc3cc(C)ccc3[C@H]1N(C1CCCCC1)C(=O)c1cc(OC)ccc12 | . | / | / | 96 | / | /
COc1ccc(CC2NCC(O)C2OC(C)=O)cc1 (centres undefined) | . | / | / | 84.8 | / | /
CCn1nc(/C=C/c2ccccc2)nc2c(=O)n(C)c(=O)nc1-2 | 73 | 96 | . | . | 96 | 89
CCCCCCC(=O)c1c(O)n(-c2ccc(OC)cc2)c(=O)[nH]c1=O (tested in a mixture with another compound) | . | . | . | . | . | .
C[N+](C)(N)CCOC(=O)C(O)(c1ccccc1)C1CCCCC1 (centres undefined) | . | . | / | . | . | .
